JMJD2A Tudor: qHTS Assay for Inhibitors of JMJD2A-Tudor Domain; Lysine-specific demethylase 4A (Homo sapiens), O75164; AlphaScreen JMJD2A-Tudor / H3K4me3 peptide binding; Potency, µM (doses to about 114 µM), without a hit: at the highest dose activity change, negative = inhibition, most hits filed as inhibitors; actives 4.4% (n = 390,000); AID 504339, 2011; further: on the % scale 0 is the no-effect control and ±100 the full control effect; nearly all actives have a fitted effect of over 50% in size
ALOX12 inh: Primary qHTS assay for inhibitors of human arachidonate 12S-lipoxygenase (ALOX12): Round 2. AID 1671190, 2021. Potency, µM (series often up to 108 µM), without a hit: at the top dose activity change, negative = inhibition, hits mostly inhibitors. purified 12hLO, xylenol orange hydroperoxide absorbance. actives 1.1% (n = 580,000); further: on the % scale 0 is the no-effect control and ±100 the full control effect
Target sequence (P18054 whole entry, looked up): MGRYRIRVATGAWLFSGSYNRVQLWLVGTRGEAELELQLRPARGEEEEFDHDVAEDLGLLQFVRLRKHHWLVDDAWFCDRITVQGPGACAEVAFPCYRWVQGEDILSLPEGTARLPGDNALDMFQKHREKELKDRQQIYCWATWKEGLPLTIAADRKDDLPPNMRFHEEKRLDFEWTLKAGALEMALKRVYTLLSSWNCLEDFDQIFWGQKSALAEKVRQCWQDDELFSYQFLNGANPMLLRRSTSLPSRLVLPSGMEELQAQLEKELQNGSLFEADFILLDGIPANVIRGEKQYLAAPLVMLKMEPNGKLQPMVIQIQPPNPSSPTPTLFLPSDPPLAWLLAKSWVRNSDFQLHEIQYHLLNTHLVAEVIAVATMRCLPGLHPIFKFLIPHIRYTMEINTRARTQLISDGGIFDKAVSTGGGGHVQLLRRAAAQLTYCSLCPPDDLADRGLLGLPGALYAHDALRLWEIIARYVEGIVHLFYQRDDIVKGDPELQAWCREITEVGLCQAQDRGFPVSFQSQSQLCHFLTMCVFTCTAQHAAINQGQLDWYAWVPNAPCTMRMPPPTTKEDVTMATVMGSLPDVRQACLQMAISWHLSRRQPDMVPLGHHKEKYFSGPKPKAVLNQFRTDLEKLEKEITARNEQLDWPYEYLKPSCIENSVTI
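Purified human 12hLO at 150 nM in 25 mM Hepes, 0.01% Triton X-100, pH 7.0, preincubated 15 min at room temperature with compound. Reaction started with 40 uM arachidonic acid, 30 min at room temperature. Hydroperoxide measured by Fe-xylenol orange, 573/405 nm absorbance ratio.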
PLK1 PBD block: qHTS for Inhibitors of PLK1-PDB (polo-like kinase 1 - polo-box domain): Primary Screen | Plk1 PBD binding of FITC phosphopeptide, fluorescence polarization | Potency, µM, without a hit: max response, negative = inhibition, actives largely listed as inhibitors | actives 2.8% (n = 360,000) | AID 720504, 2013; further: series mostly up to about 57 µM; on the % scale 0 is the no-effect control and ±100 the full control effect; nearly all actives have a fitted effect of over 65% in size
BAZ2B block: qHTS Assay for Inhibitors of BAZ2B; Bromodomain adjacent to zinc finger domain protein 2B (Homo sapiens), Q9UIF8; AlphaScreen BAZ2B-H3K14Ac peptide displacement; Potency, µM (highest dose often 114 µM), without a hit: at the highest dose activity change, negative = inhibition, hits mostly inhibitors; actives 4.4% (n = 360,000); AID 504333, 2011; further: on the % scale 0 is the no-effect control and ±100 the full control effect; nearly all actives have a fitted effect of over 60% in size
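Inhibition is scored as reduced AlphaScreen emission. The BAZ2B/b-H3(5-23)K14Ac complex (50 nM each) in PBS pH 7.4, 0.01% Tween-20 meets compound (up to 110 uM) for 30 min at RT before bead addition.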
G9a inh: qHTS Assay for Inhibitors of Histone Lysine Methyltransferase G9a. G9a H3K9 monomethylation, AlphaScreen, 2 h. Potency, µM (highest dose often 102 µM), without a hit: at the highest dose activity, negative = inhibition, usual class: inhibitors. actives 8.8% (n = 350,000). AID 504332, 2011; further: on the % scale 0 is the no-effect control and ±100 the full control effect; nearly all actives have a fitted effect of over 75% in size
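Using a bead-based AlphaScreen, monomethylated H3K9 product from 2 h room-temperature reactions (G9a 20 nM, peptide 500 nM, SAM 20 uM) was detected with 0.5 ug/mL rabbit anti-H3K9me1 antibody.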
HP1b binding inh: HTS for Inhibitors of HP1-beta Chromodomain Interactions with Methylated Histone Tails. Chromobox protein homolog 1 (Homo sapiens), P83916. AlphaScreen HP1-beta / biotin-H3K9me3 peptide binding. Potency, µM (titrated, usually from 114 µM), without a hit: at the highest dose activity change, negative = inhibition, actives largely listed as inhibitors. actives 0.56% (n = 390,000); further: nearly all actives have a fitted effect of over 70% in size
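HP1-beta protein (50 nM final) preincubated 30 min at room temperature with biotinylated H3(1-18)K9me3 peptide (50 nM) in PBS pH 7.4, 0.01% Tween-20, then compound added for 30 min. AlphaScreen streptavidin donor/nickel chelate acceptor beads (10 ug/mL final), 30 min dark, luminescence read.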
Numbers without * were called inactive; i = inactive; ? = inconclusive; · = not tested or not shown; ! = not active in a repeat; [ ] = dose if it differs, or a comment. The list is not random: actives were taken first. Their share in the collection is about 9%. The call rests on the fitted dose curve; in most records, active means well fitted curve in the direction sought with a large enough effect; inconclusive means small, poorly fitted or top-dose-only effect, or another doubt; inactive means no such curve, though single readings can be large; an effect the other way counts as inactive or inconclusive. Potency means the concentration at half of the fitted maximal effect.

SMILES	JMJD2A Tudor	ALOX12 inh	PLK1 PBD block	BAZ2B block	G9a inh	HP1b binding inh
O=C(N/N=C/c1ccc(Br)cc1)c1cc[n+](Cc2ccccc2)cc1	-24.0%	-18.3%	0.5%	-7.3%	?	18.7%
Cn1c(/C(C#N)=C/c2ccc(O)cc2)nc2ccccc21	-10.4%	-24.4%	4.5%	-6.5%	·	24.5%
Cc1ccc(CS(=O)Cc2ccc(C(=O)N3CCN(c4cccc(C)c4C)CC3)o2)cc1 (configuration not stated)	·	-26.2%	-15.0%	·	·	·
C#CCOCCOCCOCCNc1nc(N2CCN(C(=O)[C@H](CCCN=C(N)N)n3cc(C(N)[C@@H](C)CC)nn3)CC2)nc(N2CCN(C(=O)[C@H](CCC(=O)O)n3cc([C@@H](N)CC(N)=O)nn3)CC2)n1 (some centres not stated)	50.1µM*	14.0%	-25.6%	·	·	13.9%
COc1cccc(C(=O)/C=C/Nc2cc(C)ccc2O)c1	56.2µM*	0.1%	3.2%	?	?	0.4%
CC(C)CN(C(=O)CSc1nnc2c(Cl)cc(C(F)(F)F)cn12)C1CCS(=O)(=O)C1 (configuration not stated)	-18.9%[57.1 µM]	10.9%	26.7µM*	8.3%	12.1%[59 µM]	3.0%
COC(=O)c1ccc(Oc2nc(NC(C)C)nc(NC(C)C)n2)cc1	-23.8%	-9.8%	-7.1%	-17.5%	2.6%[12.7 µM]	13.0%
O=[N+]([O-])c1ccc(CNc2cccc(Cl)c2)s1	?	?	-17.2%	?	44.7µM*	-10.7%
COc1ccc(NC(=O)C2=CC(c3cccs3)=NS(=O)(=O)N2C)cc1	?	1.2%[57.4 µM]	-3.4%	-26.5%	-11.6%	5.5%
COc1ccc(S(=O)(=O)Nc2cc(Sc3ncn[nH]3)c(O)c3ccccc23)cc1	5.62µM*	?	·	44.7µM*	1.58µM*	?
CCc1n[nH]c(=S)n1/N=C/c1cccc2ccccc12	?	?	-21.2%	-18.1%	1.58µM*	31.8%
Cc1cccc(C2CC3(CC(C)(C)NC(=S)N3)Oc3cc(O)ccc32)c1 (configuration not stated)	-34.3%	39.8µM*	-8.6%	?	?	14.2%
Cc1ccc(-c2nc3cc(NC(=O)C(C)C)ccc3o2)cc1	-12.4%	0.0%	-6.0%	-3.7%	21.9%[12.7 µM]	19.4%
COc1cc(OC)cc(-c2nnc(Sc3ccc(C=O)cc3[N+](=O)[O-])o2)c1	·	·	·	?	25.1µM*	·
O=C(CCCCCN1C(=O)C2C3C=CC(C3)C2C1=O)Nc1nccs1 (configuration not stated)	-5.0%	58.1%	2.1%	-5.4%	0.8%	48.6%
COc1ccc(NCc2ccc([N+](=O)[O-])s2)cc1	56.2µM*	?	-9.6%	50.1µM*	7.94µM*	?
O=c1c2[nH]c3cc(Br)sc3c2cnn1Cc1ccccc1F	39.8µM*	·	·	·	·	·
COC(=O)c1ccccc1NC(=S)NC(=O)COc1ccccc1	-7.2%	-0.1%	?	-1.9%	?	7.9%
Cc1ccccc1S(=O)(=O)Cc1ccc(C(=O)NCCCN(C)Cc2ccccc2)o1	-9.8%	0.8%	4.4%	-5.5%	-2.2%	24.7%
O=C(Nc1cc(S(=O)(=O)N2CCOCC2)ccc1N1CCCC1)C1CC1	-4.1%	?	?	-21.0%	39.8µM*	18.8%
Cc1cc(NS(=O)(=O)c2ccc(NC(=O)c3ccc(Cl)cc3Cl)cc2)no1	-4.6%	-0.5%	-10.6%	-1.2%	0.8%	62.7%
COc1ccccc1C(=O)Nc1nnc(SCc2cc(=O)c3ccccc3[nH]2)s1	-16.6%	?	·	?	-9.1%[59 µM]	28.1%[57 µM]
Cc1ccc(NS(=O)(=O)c2ccc(Br)s2)nc1	-19.7%	-3.4%	-2.2%	-31.0%	39.8µM*	-14.5%
CCOC(=O)C1=C(C)OC(N)=C(C#N)C1c1cc(C)sc1C (configuration not stated)	-11.1%	103.1%	-13.2%	-26.3%	·	29.2%

Screening data deposited in PubChem BioAssay by National Center for Advancing Translational Sciences (NCATS).
